Test results as given in PubChem BioAssay (NCI).
This is part of a sample that, as a whole, favours compounds with a hit. Of some 79,000 tested, about 15% had one in any assay. Values without a mark were called inactive. The source made the active and inactive calls. No stated cut-off is given here; in the data, active means growth inhibition above about 70%; inactive means the rest.

Key:
[1] = NCI Yeast Anticancer Drug Screen. Data for the rad50 strain (AID 155);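 further: 0% = growth of vehicle-only cultures of the same strain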; conditions: S. cerevisiae rad50 strain growth inhibition; at 50.0 µM; stronger effect = higher value
In short: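 Relative growth inhibition (compound vs vehicle) was measured in yeast with a defined repair-gene alteration.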

[2] = NCI Yeast Anticancer Drug Screen. Data for the mec2-1 strain (AID 157); conditions: S. cerevisiae mec2-1 strain, at 50.0 µM, stronger effect = higher value
In short: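 Test agents were screened against the mec2-1 yeast strain, with defined DNA repair or cell cycle alteration. Growth was scored as inhibition against vehicle-only controls.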

[3] = NCI Yeast Anticancer Drug Screen. Data for the sgs1 mgt1 strain (AID 161);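 further: 0% = growth of cultures given vehicle only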; conditions: S. cerevisiae sgs1 mgt1 strain, at 50.0 µM, stronger effect = higher value
In short: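 Mutant yeast exposed to compound; growth scored against vehicle-only wells.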

[4] = NCI Yeast Anticancer Drug Screen. Data for the cln2 rad14 strain (AID 165);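 further: 0% = growth equal to vehicle treated cultures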; conditions: S. cerevisiae cln2 rad14 strain, at 50.0 µM, stronger effect = higher value
In short: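 Growth of compound-exposed yeast (cln2 rad14 genotype) measured and expressed as inhibition relative to vehicle.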

[5] = NCI Yeast Anticancer Drug Screen. Data for the bub3 strain (AID 167); conditions: S. cerevisiae bub3 mutant strain, at 50.0 µM, stronger effect = higher value
In short: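 Screening used yeast with an engineered genetic alteration affecting cell cycle control. Compound-exposed cultures were compared with vehicle cultures, and reduced growth was taken as inhibition.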

[6] = NCI Yeast Anticancer Drug Screen. Data for the mlh1 rad18 strain (AID 175); conditions: S. cerevisiae mlh1 rad18 strain growth inhibition; at 50.0 µM; stronger effect = higher value
In short: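 In this whole-cell yeast screen, a strain with altered DNA damage repair is challenged with compound, and its growth is measured against matched vehicle-treated controls.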

## S=c1nc(-c2cccnc2)[nH][nH]1
[1]
  growth inhibition: 1.6%
[2]
  growth inhibition: 0.5%
[3]
  growth inhibition: 0.7%
[4]
  growth inhibition: 0.8%
[5]
  growth inhibition: 1.55%
[6]
  growth inhibition: 3.85%

## Cc1cc(C)n(-c2ccncc2[N+](=O)[O-])n1
[1]
  growth inhibition: 7.55%
[2]
  growth inhibition: 17.9%
[3]
  growth inhibition: -2.45%
[4]
  growth inhibition: -13.8%
[5]
  growth inhibition: 9.05%
[6]
  growth inhibition: 0.2%

## CCCSc1n[nH]c(=S)c2nc[nH]c12
[1]
  growth inhibition: -2%
[2]
  growth inhibition: -24.3%
[3]
  growth inhibition: -14.8%
[4]
  growth inhibition: -5.5%
[5]
  growth inhibition: -21.8%
[6]
  growth inhibition: -1.15%

## CC(=O)OCC(=O)COC(C)=O
[1]
  growth inhibition: -4.95%
[2]
  growth inhibition: -6.35%
[3]
  growth inhibition: -8.4%
[4]
  growth inhibition: 8.5%
[5]
  growth inhibition: -2.2%
[6]
  growth inhibition: -8.55%

## CCC1OC(=O)C(C)C(OC2CC(C)(O)C(O)C(C)O2)C(C)C(O)C(C)(O)CC(C)C(=O)C(C)C(O)C1C (configuration not stated)
[1]
  growth inhibition: -14.4%
[2]
  growth inhibition: -22.6%
[3]
  growth inhibition: 0.5%
[4]
  growth inhibition: -5.4%
[5]
  growth inhibition: -21.2%
[6]
  growth inhibition: -5.15%

## Cc1ccc2nc(CC(=O)c3ccc4ccccc4c3)c(=O)[nH]c2c1
[1]
  growth inhibition: 6.4%
[2]
  growth inhibition: 9.65%
[3]
  growth inhibition: 9.2%
[4]
  growth inhibition: 13.3%
[5]
  growth inhibition: 3.15%
[6]
  growth inhibition: 22.1%

## Nc1nc2[nH]c(=O)cnc2c(=O)[nH]1
[1]
  growth inhibition: -17.8%
[2]
  growth inhibition: -32.3%
[3]
  growth inhibition: -26.2%
[4]
  growth inhibition: -0.1%
[5]
  growth inhibition: -27.5%
[6]
  growth inhibition: -20.7%

## O=C1c2cc([N+](=O)[O-])ccc2-c2c(S)cccc21
[1]
  growth inhibition: 2.25%
[2]
  growth inhibition: 5.25%
[3]
  growth inhibition: -10.2%
[4]
  growth inhibition: -4.7%
[5]
  growth inhibition: 25.8%
[6]
  growth inhibition: -16.3%

## O=C(Nc1ccsc1)c1ccccc1
[1]
  growth inhibition: -10.8%
[2]
  growth inhibition: -8.7%
[3]
  growth inhibition: -19.3%
[4]
  growth inhibition: -58.2%
[5]
  growth inhibition: -27.4%
[6]
  growth inhibition: -3.25%

## CCN(CC)CC(O)CO (configuration not stated)
[1]
  growth inhibition: -4.55%
[2]
  growth inhibition: -16.6%
[3]
  growth inhibition: -17.1%
[4]
  growth inhibition: 5.9%
[5]
  growth inhibition: 2%
[6]
  growth inhibition: 1.35%

## CCOC(=O)Oc1ccc(C(CNC(C)C)OC(=O)OCC)cc1OC(=O)OCC (configuration not stated)
[1]
  growth inhibition: 38.5%
[2]
  growth inhibition: 2.8%
[3]
  growth inhibition: 25.6%
[4]
  growth inhibition: 9.65%
[5]
  growth inhibition: 4.45%
[6]
  growth inhibition: 32.9%

## CCOc1ccc2[nH]c(C)c(CC(=O)O)c2c1
[1]
  growth inhibition: -3.7%
[2]
  growth inhibition: -9.25%
[3]
  growth inhibition: -13.5%
[4]
  growth inhibition: -16.4%
[5]
  growth inhibition: 9.3%
[6]
  growth inhibition: -7.2%

## NC(=O)c1csc(NC2OC(CO)C(O)C(O)C2O)n1 (configuration not stated)
[1]
  growth inhibition: 23.1%
[2]
  growth inhibition: -8.8%
[3]
  growth inhibition: 0.05%
[4]
  growth inhibition: 14.8%
[5]
  growth inhibition: -0.25%
[6]
  growth inhibition: -0.05%

## O=[N+]([O-])c1ccc(C2=Nc3ccccc3S(=O)C(c3ccccc3)C2)cc1 (configuration not stated)
[1]
  growth inhibition: 5.3%
[2]
  growth inhibition: -27.3%
[3]
  growth inhibition: 19.9%
[4]
  growth inhibition: 3.45%
[5]
  growth inhibition: 10.7%
[6]
  growth inhibition: 20.6%

## COc1cc(CCC(C)=O)ccc1OC(=O)c1c(-c2c(F)cccc2Cl)noc1C
[1]
  growth inhibition: 1.85%
[2]
  growth inhibition: -12.2%
[3]
  growth inhibition: 14.3%
[4]
  growth inhibition: 19.3%
[5]
  growth inhibition: 10.3%
[6]
  growth inhibition: 3.5%

## C/C(=N/N(C=O)C[n+]1ccccc1)C(CN(CC(C)C)CC(C)C)C(=O)Nc1ccc(C)cc1C (configuration not stated)
[1]
  growth inhibition: -10.4%
[2]
  growth inhibition: 40%
[3]
  growth inhibition: -14.5%
[4]
  growth inhibition: 31.5%
[5]
  growth inhibition: 19.9%
[6]
  growth inhibition: 19.9%

## Cc1cc(C)[n+](C)c2cc3ccccc3cc12
[1]
  growth inhibition: 26.4%
[2]
  growth inhibition: -20.2%
[3]
  growth inhibition: 20.9%
[4]
  growth inhibition: 44.2%
[5]
  growth inhibition: -8.55%
[6]
  growth inhibition: -28.5%

## CC1=C(C(=O)Nc2cc(F)c(F)cc2F)C(c2cccc([N+](=O)[O-])c2)C(C(=O)Nc2ccccc2C(F)(F)F)=C(C)N1 (configuration not stated)
[1]
  growth inhibition: 20.4%
[2]
  growth inhibition: 21.8%
[3]
  growth inhibition: 8.4%
[4]
  growth inhibition: 2.15%
[5]
  growth inhibition: 9.75%
[6]
  growth inhibition: -2.65%

## O=C(Cn1c2c(c3ccccc31)CCCC2)NC1CCCCC1
[1]
  growth inhibition: 2.6%
[2]
  growth inhibition: -28.4%
[3]
  growth inhibition: 21.9%
[4]
  growth inhibition: 30.3%
[5]
  growth inhibition: 1.25%
[6]
  growth inhibition: 9.7%

## O=C1C(O)=C(Br)C(=O)C(O)=C1Br
[1]
  growth inhibition: 6.2%
[2]
  growth inhibition: -12.2%
[3]
  growth inhibition: 10.1%
[4]
  growth inhibition: -12.1%
[5]
  growth inhibition: 15.4%
[6]
  growth inhibition: 11.6%

## c1ccc2c(c1)n1nnnc1c1nnnn21
[1]
  growth inhibition: 34.6%
[2]
  growth inhibition: -10.4%
[3]
  growth inhibition: 20.1%
[4]
  growth inhibition: 23.7%
[5]
  growth inhibition: 4.85%
[6]
  growth inhibition: 24.4%

## Cc1ccc(S(=O)(=O)Oc2nc3nc4ccccc4nc3nc2OS(=O)(=O)c2ccc(C)cc2)cc1
[1]
  growth inhibition: -3.5%
[2]
  growth inhibition: -2%
[3]
  growth inhibition: 3.7%
[4]
  growth inhibition: -10.5%
[5]
  growth inhibition: 3.5%
[6]
  growth inhibition: -3.95%

## CC1(C)N=C(C2CCCN2C(=O)OCc2ccccc2)OC1=O (configuration not stated)
[1]
  growth inhibition: -43%
[2]
  growth inhibition: -20.7%
[3]
  growth inhibition: -38.1%
[4]
  growth inhibition: -1.75%
[5]
  growth inhibition: 12.3%
[6]
  growth inhibition: -28.6%

## Cc1ccc(S(=O)(=O)N/N=C2\CC[C@H]3[C@@H]4CC=C5C[C@@H](O)CC[C@]5(C)[C@H]4CC[C@]23C)cc1
[1]
  growth inhibition: 95.3% (active)
[2]
  growth inhibition: 95.3% (active)
[3]
  growth inhibition: 76.3% (active)
[4]
  growth inhibition: 97% (active)
[5]
  growth inhibition: 90.6% (active)
[6]
  growth inhibition: 96% (active)

## CCCCCCCCCCCCCCCCN1c2ccccc2C(C)(C)C12C=Cc1cccc([N+](=O)[O-])c1O2 (configuration not stated)
[1]
  growth inhibition: 2.85%
[2]
  growth inhibition: -0.6%
[3]
  growth inhibition: 13.7%
[4]
  growth inhibition: 14.2%
[5]
  growth inhibition: -3.1%
[6]
  growth inhibition: -3.2%

## O=C(c1cc(O)c(O)c(O)c1)c1ccc(O)c(O)c1O
[1]
  growth inhibition: 12.9%
[2]
  growth inhibition: 5.95%
[3]
  growth inhibition: 11.3%
[4]
  growth inhibition: 5.2%
[5]
  growth inhibition: 14.1%
[6]
  growth inhibition: 32.8%

## COC(=O)C1OC1c1ccncc1 (configuration not stated)
[1]
  growth inhibition: 19.1%
[2]
  growth inhibition: 6.15%
[3]
  growth inhibition: 32.3%
[4]
  growth inhibition: 5.3%
[5]
  growth inhibition: 0.1%
[6]
  growth inhibition: 5.5%

## O=C(Nc1cccc(F)c1)Oc1ccc(OCc2ccccc2)cc1
[1]
  growth inhibition: 3.8%
[2]
  growth inhibition: 6.6%
[3]
  growth inhibition: 9.9%
[4]
  growth inhibition: 8.7%
[5]
  growth inhibition: 17.9%
[6]
  growth inhibition: 16%

## C(=C\c1cc(-c2ccc3ccccc3n2)nc2ccc3ccccc3c12)/c1ccc2ccccc2n1
[1]
  growth inhibition: 9.7%
[2]
  growth inhibition: -1.4%
[3]
  growth inhibition: 26.9%
[4]
  growth inhibition: 28.9%
[5]
  growth inhibition: 25.5%
[6]
  growth inhibition: -11.2%

## CC(=O)COC(C)=O
[1]
  growth inhibition: 40.2%
[2]
  growth inhibition: -15.6%
[3]
  growth inhibition: 4.85%
[4]
  growth inhibition: -5%
[5]
  growth inhibition: 2.6%
[6]
  growth inhibition: 12.6%

## CS[C@]12C(=O)C[C@@]3(C)[C@@H](CC[C@]3(O)C(=O)CO)[C@@H]1CCC1=CC(=O)CC[C@@]12C
[1]
  growth inhibition: -2.2%
[2]
  growth inhibition: -24%
[3]
  growth inhibition: -15.9%
[4]
  growth inhibition: 28.7%
[5]
  growth inhibition: -54.8%
[6]
  growth inhibition: -20.4%

## C[CH2][Ge]([CH2]C)[CH2]C.C[CH2][Ge]([CH2]C)[CH2]C.C[CH2][Ge]([CH2]C)[S][Ge]([CH2]C)[CH2]C
[1]
  growth inhibition: 25.1%
[2]
  growth inhibition: 29.5%
[3]
  growth inhibition: 52.7%
[4]
  growth inhibition: 40.4%
[5]
  growth inhibition: 35.9%
[6]
  growth inhibition: 6.75%

## O=C(O)c1ccc2c(c1)C(=O)c1c(c(O)c3ccccc3c1O)C2=O
[1]
  growth inhibition: 9.25%
[2]
  growth inhibition: 6.25%
[3]
  growth inhibition: 9.6%
[4]
  growth inhibition: -11.7%
[5]
  growth inhibition: 12.3%
[6]
  growth inhibition: -8.55%

## Clc1ccc(C2ON=C(c3ccccc3)N2C23CC4CC(CC(C4)C2)C3)cc1 (configuration not stated)
[1]
  growth inhibition: -23.2%
[2]
  growth inhibition: -27%
[3]
  growth inhibition: -24.1%
[4]
  growth inhibition: -0.3%
[5]
  growth inhibition: -11.9%
[6]
  growth inhibition: -0.75%

## CCCCCCCCCCCCCCCc1nnc(SC)s1
[1]
  growth inhibition: -22.6%
[2]
  growth inhibition: -39%
[3]
  growth inhibition: -14.9%
[4]
  growth inhibition: 15.3%
[5]
  growth inhibition: -3.15%
[6]
  growth inhibition: 11.2%

## COC(=O)C(C(=O)C(=O)NC1=C(Cl)C(=O)c2ccccc2C1=O)c1csc(-n2nc(-c3ccccc3)cc2-c2ccccc2)n1 (configuration not stated)
[1]
  growth inhibition: -0.4%
[2]
  growth inhibition: -26.6%
[3]
  growth inhibition: -14.4%
[4]
  growth inhibition: 0.85%
[5]
  growth inhibition: 26.1%
[6]
  growth inhibition: -5.4%

## c1ccc(CCn2c(-c3ccccn3)nc3ccccc32)nc1
[1]
  growth inhibition: 13.2%
[2]
  growth inhibition: -4.25%
[3]
  growth inhibition: 18.1%
[4]
  growth inhibition: -24.5%
[5]
  growth inhibition: 15.5%
[6]
  growth inhibition: 7.95%
